Bioassay records deposited in PubChem BioAssay by National Center for Advancing Translational Sciences (NCATS).
Sampled rows, rich in hits. Any-hit rate of the full collection: about 2.2%.
Mito fusion act: qHTS Assay for Small Molecule Inhibitors of Mitochondrial Division or Activators of Mitochondrial Fusion | 320,000 compounds, 0.23% hits | S. cerevisiae fusion-defective mutant growth rescue, CellTiterGlo 48 h | AID 485298, 2010 | Potency, µM (series often up to 46.1 µM), for inactives: top-dose growth rescue (activation), usual class: activators; further: % of control where 0% means no effect; nearly all actives have a fitted effect of over 45% in size
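Luminescent cell viability in 1536-well qHTS format served as the measure of rescued growth in ts fusion-mutant S. cerevisiae cultured on non-fermentable YPEG for 48 hours at 37C.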
Abeta yeast res: qHTS for compounds that reverse cellular toxicity of Amyloid beta (A-beta) peptide in yeast: Primary Screen | Potency, µM (series often up to 46.1 µM), most hits filed as activators | 410,000 compounds, 0.063% hits | yeast expressing A-beta42, growth rescue, OD600, 48 h; response scale: 0% DMSO, 100% iron-clioquinol control; further: nearly all actives have a fitted effect of over 55% in size
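Yeast A-beta toxicity model in growth medium with pinned compounds, 48 h at 30 C; growth read as absorbance at 600 nm. Normalized to FeCl3/clioquinol equimolar mix (positive) and DMSO (negative).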
FUS yeast rescue: qHTS for Suppressors of FUS Proteinopathy: Primary screen using FUS-linked yeast assay; S. cerevisiae FUS-expressing, growth rescue, OD600, 24 h; Potency, µM (top dose mostly 76.6 µM), most hits filed as activators; 390,000 compounds, 0.24% hits;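 further: plate controls were DMSO vehicle for no effect and reference control for full effect; nearly all actives have a fitted effect of over 55% in size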
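Toxicity suppression screen in FUS-yeast. Cells induced with 2% galactose, starting OD 0.005, treated 24hr at 30C with compounds at multiple final concentrations; growth by OD600.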
aSyn rescue: qHTS of alpha-syn Inhibitors; Yeast expressing alpha-synuclein, growth rescue, BacTiter-Glo, 24 h; Potency, µM (titrated, usually from 46.1 µM), inactives show at the top dose growth rescue (activation), usual class: activators; 370,000 compounds, 0.14% hits; further: % of control where 0% means no effect; nearly all actives have a fitted effect of over 65% in size
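Readout is rescue of growth in alpha-synuclein-expressing yeast, so inhibitors of toxicity appear as activators. Growth after 24 hr at 30 deg C in galactose medium is quantified by luminescence.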
TDP43 rescue: qHTS of TDP-43 Inhibitors | AID 652104, 2013 | TDP-43 expressing yeast growth rescue, BacTiter-Glo, 24 h | 410,000 compounds, 1.8% hits | Potency, µM (titrated, usually from 46.1 µM), for the others: at the highest dose growth rescue (activation), most hits filed as activators; further: % of control where 0% means no effect; nearly all actives have a fitted effect of over 50% in size
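Galactose-induced TDP-43 yeast, OD600=0.02, compound pinned; 24 hr, 30 deg C; BacTiter-Glo luminescence for growth. Inhibitors of TDP-43 toxicity read as activators.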
Active calls of the source: *; i = inactive; ? = inconclusive; · = not tested or not shown; [ ] = remark or other dose. The call rests on the fitted dose curve; in most records, active means well fitted curve in the direction sought with a large enough effect; inconclusive means small, poorly fitted or top-dose-only effect, or another doubt; inactive means no such curve, though single readings can be large; an effect the other way counts as inactive or inconclusive. Potency means the concentration at half of the fitted maximal effect.

SMILES | Mito fusion act | Abeta yeast res | FUS yeast rescue | aSyn rescue | TDP43 rescue
O=C(CSc1nc2ccccc2o1)NCc1ccc2c(c1)OCO2 | 2% | i | i | 0% | 14µM*
COc1cc(/C=C/C(=O)OCC(=O)Nc2ccc(C)c(S(=O)(=O)N3CCCCC3)c2)ccc1O | 0% | i | ? | 5% | ?
CCCCCCCCN1C(=O)[C@H](CC(=O)NCCCN2CCCC2=O)C[C@@]2(C(=O)OC)CC(C)(C)CC=C12 | · | i | ? | -11% | 35µM*
O=C1CCC2(CCC(c3ccccc3)CC2)N1CCO (stereo not given) | · | · | i | · | ·
COc1ccc(Cl)cc1C(=O)NCCS(=O)(=O)N1CCN(c2ccccc2OC)CC1 | · | i | ? | · | 11µM*
O=C1N/C(=N\N=C\c2ccccn2)SC1Cc1cccc(SC(F)F)c1 (stereo not given) | -4% | ? | · | 5µM* | 29%
CC(C)Cn1c(N)c(C(=O)COC(=O)c2c(O)c(Cl)cc(Cl)c2Cl)c(=O)n(C)c1=O | 22% | i | i | -15% | 25µM*
CCCCN=C1NN=C(c2ccc(C)c(C)c2)CS1 | -7% | i | i | -3% | 14µM*
N#C/C(=C\c1ccc(F)c(Br)c1)C(=O)NC1CC1 | 1% | ? | i | ? | ?
CCOC(=O)N1CCN(c2ccc(S(=O)(=O)N3CCC(C)CC3)cc2[N+](=O)[O-])CC1 | 25% | i | i | 3% | 22µM*
COc1ccc(Cl)cc1-c1cc(C(=O)NCc2cccs2)[nH]n1 | · | i | i | 7% | 11µM*
COC(=O)[C@]12C[C@H](CC(=O)NCC34CC5CC(CC(C5)C3)C4)C(=O)N(Cc3cccc4ccccc34)C1=C[C@H](C(C)C)O[C@@H]2C1CC1 | · | · | i | · | ·
O=S(=O)(Nc1ccc2nc(-c3ccc(F)cc3)oc2c1)c1ccccc1 | · | ? | i | · | 35µM*
O=C(NC1CCCCN(Cc2ccc(OC(F)(F)F)cc2)C1=O)c1ccc(F)c(F)c1 (stereo not given) | · | · | i | · | ·
O=C(NC(=S)Nc1nc2c(s1)CCCC2)c1ccccc1 | 2% | i | · | -1% | 17%
Clc1ccc(-c2nn3c(-c4ccncc4)nnc3s2)c(Cl)c1 | 3% | · | · | · | ·
Cc1cc2n(n1)C(c1ccsc1)Nc1ccccc1-2 (stereo not given) | 12% | i | i | -20% | 8.9µM*
Cc1ccc(-c2c(C(=O)N(C)Cc3ccccc3)oc(=O)c3ccccc23)cc1 | 16µM* | i | ? | 0% | 13µM*
Cc1cc(=O)[nH]c(SCC(=O)Nc2cccc(Cl)c2F)n1 | · | · | i | · | ·
CCCN1C(=O)/C(=C/c2ccc(C)s2)NC1=S | 18% | i | i | -8% | 11µM*
O=[N+]([O-])c1ccc(Sc2nccn2Cc2ccccc2)c([N+](=O)[O-])c1 | 0% | i | · | -7% | 14µM*
Cc1cc2c(c(Sc3ccccc3)n1)C(=O)OC2 | ? | i | i | · | 3.2µM*
CN(Cc1ccc(Cl)s1)C(=O)CCl | 4% | i | i | -20% | 10µM*
CN(C)c1ccc2c(c1[N+](=O)[O-])Cc1ccccc1-2 | · | i | · | -1% | 21%
COc1ccc(CNc2ncnc3nc[nH]c23)cc1OC | · | · | · | -5% | ·
SMILES | Mito fusion act | Abeta yeast res | FUS yeast rescue | aSyn rescue | TDP43 rescue
Cc1ccc2oc(/N=C(\N)NC(=O)C3CC3)nc2c1 | 0% | i | i | -28% | 20µM*
COc1ccc(NC(=O)Nc2cc(C)nn2-c2ccccc2)cc1 | · | · | i | · | ·
CCN1CCN(C(=O)C2CCCN(S(=O)(=O)c3cc(Cl)ccc3Cl)C2)CC1 (stereo not given) | -1% | i | · | -1% | 8%
CCOC(=O)N/N=C/c1c(C)nn(-c2cccc(C(F)(F)F)c2)c1Cl | ? | ? | i | -23% | 13µM*
CCOc1cc(S(=O)(=O)NC2CCCC2)ccc1Cl | 6% | i | i | 0% | 20µM*
COCC1CCN(Cc2c(C(=O)N3CCc4ccccc4C3)nc3ccc(Cl)cn23)C1 (stereo not given) | 1% | i | 7.1µM* | 8% | 7%
Cc1ccc(C)c(C(O)c2ncc(-c3cccc(C(F)(F)F)c3)[nH]2)c1 (stereo not given) | · | i | i | 1% | ?
COC(=O)c1cc(C(=O)c2ccc(Cl)cc2Cl)cn1C | 6% | i | i | -5% | 11µM*
CC1CN(c2nc(N(C)c3ccccc3)nc(N)c2[N+](=O)[O-])CC(C)O1 (stereo not given) | 9% | i | i | 13% | 2%
CCc1cc(C(=O)N2CCN(S(=O)(=O)c3ccccc3F)CC2)sc1C | 0% | i | i | 14% | 22µM*
COC(=O)C1=C2c3[nH]c4ccccc4c3CCN2C(=O)CC1 | · | i | i | 10% | 10µM*
COc1cccc(/C=C/c2nccc3ccccc23)c1OC | · | · | · | -13% | ·
C[C@@H]1CCN(C2CC2)S(=O)(=O)c2c(cccc2N2CC[C@@H](N(C)C)C2)O1 | · | · | i | · | ·
CCOC(=O)c1cnc(-n2nc(C)cc2C)nc1Nc1ccccc1OC | -4% | · | · | · | ·
CCOc1cc(C)c(Cl)cc1S(=O)(=O)NCc1ccc2c(c1)OCO2 | 9% | i | i | 11% | 14µM*
CCCCn1nnc(NC(=O)c2ccc(-c3cccc(Cl)c3)o2)n1 | 6% | i | ? | 0% | -4%
O=S(=O)(NC(=NC1CCCCC1)c1ccccc1)c1ccccc1 | 5% | i | · | 1% | 17%
Cc1cc(C)c2nc(NC(=O)CN3C(=O)NC4(CCCC4)C3=O)sc2c1 | -5% | i | i | -1% | -14%
C=CCN(CC#Cc1ccccc1)Cc1ccc(OC)cc1 | · | · | i | · | ·
Cc1cc(Nc2ccc(C(C)C)cc2)n2ncnc2n1 | 8% | i | i | 20% | 11µM*
COc1ccc(OC)c(C(=O)Nc2c(O)ccc3ccccc23)c1 | · | i | ? | 1% | 11µM*
COc1ccc(CN2CCC2(C)C(=O)Nc2ccc(OC)c(OC)c2)cc1 (stereo not given) | · | i | i | 1% | -3%
